In PubChem BioAssay AID504386 (National Center for Advancing Translational Sciences (NCATS), 2011):
Inconclusive results are not listed. Active and inactive are the calls of the source. The call rests on the fitted dose curve; in most records, active means well fitted curve in the direction sought with a large enough effect; inconclusive means small, poorly fitted or top-dose-only effect, or another doubt; inactive means no such curve, though single readings can be large or run the other way.

Biological target: Runt-related transcription factor 1 (Homo sapiens) + Core-binding factor subunit beta (Homo sapiens) (UniProt Q01196+Q13951)
Sequence (Q01196 whole entry, looked up): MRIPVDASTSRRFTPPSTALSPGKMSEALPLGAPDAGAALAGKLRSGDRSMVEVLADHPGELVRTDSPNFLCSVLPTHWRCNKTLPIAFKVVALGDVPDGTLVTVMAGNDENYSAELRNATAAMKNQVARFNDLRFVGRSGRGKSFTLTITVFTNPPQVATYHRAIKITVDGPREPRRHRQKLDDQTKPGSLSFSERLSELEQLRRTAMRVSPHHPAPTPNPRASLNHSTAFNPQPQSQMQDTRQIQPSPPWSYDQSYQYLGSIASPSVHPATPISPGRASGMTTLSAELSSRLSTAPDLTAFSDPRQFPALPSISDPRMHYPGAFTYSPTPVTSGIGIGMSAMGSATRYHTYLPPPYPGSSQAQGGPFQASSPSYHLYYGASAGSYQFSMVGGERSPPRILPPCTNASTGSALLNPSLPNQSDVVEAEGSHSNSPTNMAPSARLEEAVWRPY
Sequence (Q13951 whole entry, looked up): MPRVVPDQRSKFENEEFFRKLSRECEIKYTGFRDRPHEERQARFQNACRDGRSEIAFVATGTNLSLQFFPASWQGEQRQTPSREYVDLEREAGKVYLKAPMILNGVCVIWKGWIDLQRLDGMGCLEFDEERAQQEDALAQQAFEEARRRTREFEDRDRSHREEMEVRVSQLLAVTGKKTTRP
Assay: qHTS Assay for Compounds Blocking the Interaction Between CBF-beta and RUNX1 for the Treatment of Acute Myeloid Leukemia: SAR for Probe
Settings: AlphaScreen CBFb-His/RUNX1-biotin binding, biochemical
Text: NIH Chemical Genomics Center [NCGC] NIH Molecular Libraries Probe Production centers Network [MLPCN] MLPCN Grant: X01MH083259-01 Assay Submitter (PI): Paul Liu NCGC Assay Overview: Core Binding Factor (CBF) abnormalities are associated with 20-25% of all acute myeloid leukemias (AML), of which 5-10% are further sub classified as acute myelomonocytic leukemia with eosinophilia, also known as M4Eo in the FAB classification scheme. This subtype of leukemia is usually associated with chromosome 16 inversion (p13:q22). Chromosome 16 inversion results in formation of the fusion oncogene CBFB-MYH11, which encodes the fusion protein CBF-beta-SMMHC. […] It has been hypothesized that the interference of CBF-beta and RUNX1 binding could have therapeutic implications for patients with CBF mediated leukemias. […]
NCGC Assay Protocol Summary: Step, Parameter, Description (1) Reagent, 3 uL CBFb-His/RUNX1-biotin mix incubated together for 20 minutes at room temperature (30 nM each) (2) Compound or control, 23 nL compound stock solution (3) Incubation, 15 minutes at Room temperature (4) Reagent, 1 uL 50 ng each of beads (Nickel beads and streptavidin beads) (5) Incubation, 90 minutes at Room temperature (6) Detection, […], Envision reader in AlphaScreenTM mode Keywords: MLSMR, MLPCN, NIH Roadmap, qHTS, NCGC, Core binding factor, CBF, CBF-beta, Acute myeloid leukemia

SMILES | Potency
CCN(CC)CCN1C(=O)CN=C(c2ccccn2)c2cc(Cl)ccc21 | 21.7 µM (active)
CN1C(=O)CN=C(c2ccc[nH]2)c2cc(Cl)ccc21 (tested in a mixture with another compound) | 109 µM (active)
